Activity calls are given as the source filed them. No rule for the calls is given here.
Key:
[1] = kinase inhibitors against Plasmodium liver-stage infection, cell-based, known kinase inhibitor set, luminescence, hepatoma host viability (AID 624392); conditions: Plasmodium liver stage in hepatoma cells, luciferase luminescence, concentration not given here; liver cell % of control: measured here: host liver cell viability; parasite % of control: stronger effect = lower value;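 also: infected cells incubated roughly two days before readout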
[2] = modulators of glucocorticoid suppression of NF-kB, cell-based, luciferase, IL-1B stimulus, dexamethasone (AID 624486); conditions: NF-kB luciferase reporter, IL-1B + dexamethasone, luminescence; percent of negative control (+Dex): actives lie on both sides, concentration not given here; z-score: measured here: IL-1B alone, no Dex;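 as to percent of negative control (+Dex): 100% = mean signal of vehicle control wells on the plate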
[3] = biological target: Cellular tumor antigen p53 (Homo sapiens) (UniProt P04637); experiment: kinase inhibitors altering GFP-p53 stability in HPV16-positive cells, imaging, known kinase inhibitor set, EGFP/DsRed ratio (AID 1053116); conditions: stronger effect = higher value; EGFP object count: measured here: GFP-p53 positive objects count;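 also: cells exposed to compounds for 24 h at 37 °C before reading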
Sequence of Cellular tumor antigen p53 (Homo sapiens) (P04637 whole entry, looked up): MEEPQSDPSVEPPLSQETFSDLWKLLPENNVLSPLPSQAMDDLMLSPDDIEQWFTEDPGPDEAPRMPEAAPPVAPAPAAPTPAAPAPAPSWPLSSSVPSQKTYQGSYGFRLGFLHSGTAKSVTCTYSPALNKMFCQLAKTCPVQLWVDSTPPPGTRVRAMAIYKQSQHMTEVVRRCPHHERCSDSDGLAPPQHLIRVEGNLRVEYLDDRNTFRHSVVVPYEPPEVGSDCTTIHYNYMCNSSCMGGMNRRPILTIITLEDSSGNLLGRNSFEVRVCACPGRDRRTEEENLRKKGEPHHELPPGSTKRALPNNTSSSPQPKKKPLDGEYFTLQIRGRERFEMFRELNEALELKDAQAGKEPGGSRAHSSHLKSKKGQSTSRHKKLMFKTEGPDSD

[4] = IRF3 reporter activation in THP-1 macrophages, cell-based, PMA-stimulated THP-1, luminescence (AID 1053176); conditions: PMA-differentiated THP-1, IRF3 reporter luminescence; stronger effect = higher value

## COc1ccc(C2=C(c3cn(C)c4ccccc34)C(=O)NC2=O)cc1
[1]
  liver cell % of control: 131%
  parasite % of control: 39.3% (inactive)
[2]
  percent of negative control (+Dex): 108% (inactive)
  z-score: -0.1
[3]
  EGFP object count: 5.5
  EGFP/DsRed ratio: 0.214 (inactive)
[4]
  fraction signal: -0.0115 (inactive)

## Cn1cc(C2=C(c3cccc(Br)c3)C(=O)NC2=O)c2ccccc21
[1]
  liver cell % of control: 153%
  parasite % of control: 39.5% (inactive)
[2]
  percent of negative control (+Dex): 110% (inactive)
  z-score: -0.515
[3]
  EGFP object count: 3.5
  EGFP/DsRed ratio: 0.13 (inactive)
[4]
  fraction signal: 0.0055 (inactive)

## Cc1cccc2c(C3=C(c4cn(C)c5ccccc45)C(=O)NC3=O)cn(C)c12
[1]
  liver cell % of control: 91.7%
  parasite % of control: 45.3% (inactive)
[2]
  percent of negative control (+Dex): 98.5% (inactive)
  z-score: -1.08
[3]
  EGFP object count: 24
  EGFP/DsRed ratio: 0.241 (inactive)
[4]
  fraction signal: -0.0115 (inactive)

## CS(=O)(=O)CCCn1c(=O)c(Oc2ccc(F)cc2F)cc2cnc(NC3CCOCC3)nc21
[1]
  liver cell % of control: 98.7%
  parasite % of control: 51.4% (inactive)
[2]
  percent of negative control (+Dex): 101% (inactive)
  z-score: 0.05
[3]
  EGFP object count: 1
  EGFP/DsRed ratio: 0.0135 (inactive)
[4]
  fraction signal: -0.009 (inactive)

## Cn1cc(C2=C(c3cn(CCCN=C(N)N)c4ccccc34)C(=O)NC2=O)c2ccccc21
[1]
  liver cell % of control: 110%
  parasite % of control: 44.7% (inactive)
[2]
  percent of negative control (+Dex): 101% (inactive)
  z-score: 0.295
[3]
  EGFP object count: 7.5
  EGFP/DsRed ratio: 0.202 (inactive)
[4]
  fraction signal: -0.005 (inactive)

## O=C1NC(=NC2CC2c2ccccc2)SC1=Cc1ccc2ncccc2c1 (stereo not drawn)
[1]
  liver cell % of control: 193%
  parasite % of control: 10.6% (inactive)
[2]
  percent of negative control (+Dex): 64% (active)
  z-score: -4.3
[3]
  EGFP object count: 3
  EGFP/DsRed ratio: 0.221 (inactive)
[4]
  fraction signal: -0.0115 (inactive)

## COc1cc[nH]c1C=C1C(=O)Nc2ccc(F)c(C#CC3(O)CCNCC3)c21
[1]
  liver cell % of control: 70.4%
  parasite % of control: 10.7% (inactive)
[2]
  percent of negative control (+Dex): 108% (inactive)
  z-score: -2.18
[3]
  EGFP object count: 467
  EGFP/DsRed ratio: 3.03 (inactive)
[4]
  fraction signal: -0.005 (inactive)

## O=C1NC(O)C(c2c[nH]c3ccccc23)=C1c1c[nH]c2ccccc12 (stereo not drawn)
[1]
  liver cell % of control: 141%
  parasite % of control: 47.1% (inactive)
[2]
  percent of negative control (+Dex): 93% (inactive)
  z-score: 0.455
[3]
  EGFP object count: 4
  EGFP/DsRed ratio: 0.15 (inactive)
[4]
  fraction signal: 0.001 (inactive)

## Cn1cc(C2=C(c3cccc(NCC(O)CO)c3)C(=O)NC2=O)c2cc(Cl)ccc21 (stereo not drawn)
[1]
  liver cell % of control: 134%
  parasite % of control: 44.5% (inactive)
[2]
  percent of negative control (+Dex): 140% (active)
  z-score: -1.56
[3]
  EGFP object count: 15
  EGFP/DsRed ratio: 0.196 (inactive)
[4]
  fraction signal: -0.0005 (inactive)

## Cc1ccccc1C1=C(c2cn(C)c3ccccc23)C(=O)NC1=O
[1]
  liver cell % of control: 136%
  parasite % of control: 37% (inactive)
[2]
  percent of negative control (+Dex): 96% (inactive)
  z-score: -1.4
[3]
  EGFP object count: 22
  EGFP/DsRed ratio: 0.4 (inactive)
[4]
  fraction signal: 0.0035 (inactive)

## Cn1cc(C2=C(c3cn(C)c4cc(C(=O)O)ccc34)C(=O)NC2=O)c2ccccc21
[1]
  liver cell % of control: 145%
  parasite % of control: 38.3% (inactive)
[2]
  percent of negative control (+Dex): 99% (inactive)
  z-score: 0.65
[3]
  EGFP object count: 2.5
  EGFP/DsRed ratio: 0.485 (inactive)
[4]
  fraction signal: 0.0035 (inactive)

## CN(C)CC#Cc1cccc(C(=O)c2cnn(-c3ccc(F)cc3)c2N)c1
[1]
  liver cell % of control: 101%
  parasite % of control: 74.8% (inactive)
[2]
  percent of negative control (+Dex): 109% (inactive)
  z-score: 1.23
[3]
  EGFP object count: 3
  EGFP/DsRed ratio: 0.0589 (inactive)
[4]
  fraction signal: -0.001 (inactive)

## COc1cc[nH]c1C=C1C(=O)Nc2ccc(F)c(C#CC3(O)CCOCC3)c21
[1]
  liver cell % of control: 128%
  parasite % of control: 1.61% (active)
[2]
  percent of negative control (+Dex): 122% (inactive)
  z-score: -1.81
[3]
  EGFP object count: 6
  EGFP/DsRed ratio: 0.109 (inactive)
[4]
  fraction signal: -0.0095 (inactive)

## Cn1cc(C2=C(c3cn(C)c4c([N+](=O)[O-])cccc34)C(=O)NC2=O)c2ccccc21
[1]
  liver cell % of control: 78.7%
  parasite % of control: 22.7% (inactive)
[2]
  percent of negative control (+Dex): 102% (inactive)
  z-score: -0.03
[3]
  EGFP object count: 18.5
  EGFP/DsRed ratio: 0.137 (inactive)
[4]
  fraction signal: -0.005 (inactive)

## COc1ccc(N2Cc3cnc(Nc4ccccc4)nc3N(C3CCC(O)C3)C2=O)cc1 (stereo not drawn)
[1]
  liver cell % of control: 114%
  parasite % of control: 234% (inactive)
[2]
  percent of negative control (+Dex): 67% (active)
  z-score: -1.67
[3]
  EGFP object count: 1.5
  EGFP/DsRed ratio: 0.0589 (inactive)
[4]
  fraction signal: -0.007 (inactive)

## Cn1c(=O)c(Oc2ccc(F)cc2F)cc2cnc(NC(CO)CO)nc21
[1]
  liver cell % of control: 113%
  parasite % of control: 64.2% (inactive)
[2]
  percent of negative control (+Dex): 108% (inactive)
  z-score: 0.05
[3]
  EGFP object count: 2.5
  EGFP/DsRed ratio: 0.0637 (inactive)
[4]
  fraction signal: 0.0035 (inactive)

## CCOc1ccccc1CCN=C1NC(=O)C(=Cc2ccc3ncccc3c2)S1
[1]
  liver cell % of control: 106%
  parasite % of control: 66% (inactive)
[2]
  percent of negative control (+Dex): 90% (inactive)
  z-score: -0.335
[3]
  EGFP object count: 11.5
  EGFP/DsRed ratio: 0.141 (inactive)
[4]
  fraction signal: 0.031 (inactive)

## Cn1c(=O)c(Cc2ccc(F)cc2F)cc2cnc(NC3CCOCC3)nc21
[1]
  liver cell % of control: 103%
  parasite % of control: 54.9% (inactive)
[2]
  percent of negative control (+Dex): 98.5% (inactive)
  z-score: 0.48
[3]
  EGFP object count: 3
  EGFP/DsRed ratio: 0.139 (inactive)
[4]
  fraction signal: -0.0055 (inactive)

## Nc1c(C(=O)c2cccc(-c3cccnc3)c2)cnn1-c1ccc(F)cc1F
[1]
  liver cell % of control: 175%
  parasite % of control: 28.3% (inactive)
[2]
  percent of negative control (+Dex): 110% (inactive)
  z-score: 0.74
[3]
  EGFP object count: 4.5
  EGFP/DsRed ratio: 0.0328 (inactive)
[4]
  fraction signal: 0.0015 (inactive)
